Among the data in article PMC7862700, “An all-to-all approach to the identification of sequence-specific readers for epigenetic DNA modifications on cytosine” are binding signal values, retold here.

Test in all cases: DAPPL (digital affinity profiling via proximity ligation, sequencing); 10 mM Tris-HCl pH 7.5, 50 mM NaCl, 1 mM DTT, 4% glycerol, room temperature, 30 min; GST-TFs on glutathione beads, 16-mer random dsDNA library, 0.1% formaldehyde crosslink after washing; high values mean tight binding
Settings in all cases: protein: recombinant; tags: N-terminal GST; dsDNA, one strand shown

One assay addresses T1, FLI1 (Homo sapiens, UniProt Q01543 1-452).
T1 sequence: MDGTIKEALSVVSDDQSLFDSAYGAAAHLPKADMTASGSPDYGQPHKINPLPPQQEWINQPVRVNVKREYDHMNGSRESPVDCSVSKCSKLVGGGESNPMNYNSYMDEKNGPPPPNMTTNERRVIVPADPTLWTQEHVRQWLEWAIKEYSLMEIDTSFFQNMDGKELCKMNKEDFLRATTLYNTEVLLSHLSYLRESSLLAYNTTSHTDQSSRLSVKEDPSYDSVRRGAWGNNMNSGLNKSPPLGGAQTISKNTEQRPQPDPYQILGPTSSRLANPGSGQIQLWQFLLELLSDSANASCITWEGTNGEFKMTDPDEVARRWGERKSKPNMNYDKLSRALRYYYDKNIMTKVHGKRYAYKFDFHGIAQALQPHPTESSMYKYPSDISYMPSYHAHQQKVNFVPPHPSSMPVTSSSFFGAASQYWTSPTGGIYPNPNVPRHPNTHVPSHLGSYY
In a few lines: (§1)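 Human transcription factors carrying a GST fusion were produced in yeast, bound to glutathione beads, tagged with DNA barcodes and pooled together with a tag-only sample. Each pool was held with 200 nmole of a random double-stranded 16-mer DNA library in Tris/NaCl/DTT/glycerol buffer for 30 min at room temperature, then washed, crosslinked in 0.1% formaldehyde, proximity-ligated with BsaI/T4 ligase (1 h, 37 °C), PCR-amplified and sequenced on an Illumina NextSeq500. Binding signal is the read frequency of each hexamer for a given factor divided by its frequency in the tag-only sample.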

In the next assay the target is T2, ELK1 (Homo sapiens, UniProt P19419 1-428).
T2 sequence: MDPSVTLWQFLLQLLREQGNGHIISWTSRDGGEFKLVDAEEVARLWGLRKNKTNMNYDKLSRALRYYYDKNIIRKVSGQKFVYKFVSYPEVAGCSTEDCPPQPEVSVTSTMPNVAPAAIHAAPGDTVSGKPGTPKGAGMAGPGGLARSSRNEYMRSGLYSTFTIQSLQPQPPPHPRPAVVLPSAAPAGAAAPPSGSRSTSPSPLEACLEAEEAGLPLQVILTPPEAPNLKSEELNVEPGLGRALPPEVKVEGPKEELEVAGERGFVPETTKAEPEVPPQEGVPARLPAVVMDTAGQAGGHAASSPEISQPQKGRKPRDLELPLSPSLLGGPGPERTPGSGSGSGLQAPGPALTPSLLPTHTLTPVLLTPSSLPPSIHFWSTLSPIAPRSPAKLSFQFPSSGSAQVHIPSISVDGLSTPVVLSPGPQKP
In a few lines:
as §1

Another assay deals with T3, GABPA (Homo sapiens, UniProt Q06546 1-454).
T3 sequence: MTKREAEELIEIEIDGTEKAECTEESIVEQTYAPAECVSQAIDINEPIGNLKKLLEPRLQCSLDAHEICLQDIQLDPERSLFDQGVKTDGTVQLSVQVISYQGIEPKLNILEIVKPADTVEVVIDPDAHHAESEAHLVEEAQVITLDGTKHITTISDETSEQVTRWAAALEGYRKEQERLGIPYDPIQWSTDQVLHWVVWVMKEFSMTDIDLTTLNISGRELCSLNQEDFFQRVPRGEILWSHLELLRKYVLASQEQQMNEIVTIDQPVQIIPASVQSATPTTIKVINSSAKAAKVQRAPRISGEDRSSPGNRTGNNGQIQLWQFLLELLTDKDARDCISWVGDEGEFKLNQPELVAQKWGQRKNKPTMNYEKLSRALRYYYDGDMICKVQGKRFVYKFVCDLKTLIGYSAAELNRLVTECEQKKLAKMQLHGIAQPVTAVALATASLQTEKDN
In a few lines:
as §1

The target in another assay is T4, ERG (Homo sapiens, UniProt P11308 1-479).
T4 sequence: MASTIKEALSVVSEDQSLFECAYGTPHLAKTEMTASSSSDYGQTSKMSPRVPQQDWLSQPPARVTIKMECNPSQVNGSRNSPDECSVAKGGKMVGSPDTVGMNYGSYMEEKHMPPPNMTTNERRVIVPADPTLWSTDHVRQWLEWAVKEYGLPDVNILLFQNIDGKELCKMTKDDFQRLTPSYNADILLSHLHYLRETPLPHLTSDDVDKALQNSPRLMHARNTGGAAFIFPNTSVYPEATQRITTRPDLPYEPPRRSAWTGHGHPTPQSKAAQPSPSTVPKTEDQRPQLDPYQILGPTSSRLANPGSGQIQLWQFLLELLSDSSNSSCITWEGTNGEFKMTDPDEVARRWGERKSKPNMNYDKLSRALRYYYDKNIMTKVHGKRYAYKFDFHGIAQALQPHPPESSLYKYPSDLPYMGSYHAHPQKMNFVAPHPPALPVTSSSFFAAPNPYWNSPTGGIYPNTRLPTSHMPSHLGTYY
In a few lines:
as §1

In the next assay the target is ELF1 (Homo sapiens, UniProt P32519 1-619). In a few lines: as §1
Chain of ELF1 (P32519 whole entry): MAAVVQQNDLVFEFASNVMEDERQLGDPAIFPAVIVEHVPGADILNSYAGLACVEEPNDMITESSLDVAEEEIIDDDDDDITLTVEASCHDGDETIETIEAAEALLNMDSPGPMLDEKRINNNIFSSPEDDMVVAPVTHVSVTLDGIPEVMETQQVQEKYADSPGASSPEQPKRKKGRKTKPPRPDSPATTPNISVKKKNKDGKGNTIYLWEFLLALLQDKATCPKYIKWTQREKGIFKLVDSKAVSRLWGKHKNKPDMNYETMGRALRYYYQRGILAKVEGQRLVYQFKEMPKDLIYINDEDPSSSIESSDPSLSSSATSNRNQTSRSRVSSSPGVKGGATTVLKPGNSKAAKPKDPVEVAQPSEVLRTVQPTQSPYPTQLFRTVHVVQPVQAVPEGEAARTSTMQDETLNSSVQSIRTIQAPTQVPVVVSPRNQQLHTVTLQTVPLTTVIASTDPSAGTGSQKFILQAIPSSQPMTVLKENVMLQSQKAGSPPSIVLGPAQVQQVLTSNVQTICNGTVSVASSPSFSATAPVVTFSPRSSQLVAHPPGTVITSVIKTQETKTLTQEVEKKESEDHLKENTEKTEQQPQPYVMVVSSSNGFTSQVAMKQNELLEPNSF
The target of another assay is T5, EHF (Homo sapiens, UniProt Q9NZC4 1-300).
T5 sequence: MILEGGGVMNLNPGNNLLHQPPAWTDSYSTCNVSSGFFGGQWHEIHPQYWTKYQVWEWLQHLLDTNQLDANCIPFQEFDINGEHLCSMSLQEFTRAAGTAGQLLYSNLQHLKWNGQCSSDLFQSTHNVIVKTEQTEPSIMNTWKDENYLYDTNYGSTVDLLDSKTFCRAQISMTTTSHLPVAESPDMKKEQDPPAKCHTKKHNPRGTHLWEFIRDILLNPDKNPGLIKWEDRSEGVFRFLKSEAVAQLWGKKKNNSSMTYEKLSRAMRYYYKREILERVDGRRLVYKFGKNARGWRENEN
Put shortly:
as §1

A further assay addresses SPI1 (Homo sapiens, UniProt P17947 1-270). In a few lines: as §1
In a further assay the target is SPIB (Homo sapiens, UniProt Q01892 1-262). Put shortly: as §1
Chain of SPIB (Q01892 whole entry): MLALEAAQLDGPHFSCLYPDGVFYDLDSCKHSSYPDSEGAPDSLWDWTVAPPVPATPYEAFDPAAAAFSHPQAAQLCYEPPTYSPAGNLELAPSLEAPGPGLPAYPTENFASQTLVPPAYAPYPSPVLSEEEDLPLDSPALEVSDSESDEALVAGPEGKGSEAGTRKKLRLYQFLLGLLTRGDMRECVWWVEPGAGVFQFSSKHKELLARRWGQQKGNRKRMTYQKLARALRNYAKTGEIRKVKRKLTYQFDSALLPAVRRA
In the next assay the target is T6, ELK3 (Homo sapiens, UniProt P41970 1-407).
T6 sequence: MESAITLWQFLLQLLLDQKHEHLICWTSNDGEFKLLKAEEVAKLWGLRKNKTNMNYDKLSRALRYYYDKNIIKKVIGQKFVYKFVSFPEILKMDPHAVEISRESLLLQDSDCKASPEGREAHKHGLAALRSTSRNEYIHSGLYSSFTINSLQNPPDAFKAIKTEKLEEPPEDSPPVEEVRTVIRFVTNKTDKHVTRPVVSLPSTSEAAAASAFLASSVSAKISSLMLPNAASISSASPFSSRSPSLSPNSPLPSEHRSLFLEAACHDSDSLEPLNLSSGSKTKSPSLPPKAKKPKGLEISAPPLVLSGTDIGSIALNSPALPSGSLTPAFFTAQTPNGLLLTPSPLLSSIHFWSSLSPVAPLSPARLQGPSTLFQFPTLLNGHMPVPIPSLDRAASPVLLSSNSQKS
In a few lines: as §1

As for TGTTTT, the binding signal with FLI1 was 1.36 fold enrichment (6-mer frequency, TF over GST control); in the assay with ELK1, 1.32 fold enrichment (6-mer frequency, TF over GST control); in the assay with GABPA it was 1.35 fold enrichment (6-mer frequency, TF over GST control); in the assay with ERG, 1.26 fold enrichment (6-mer frequency, TF over GST control); in the assay with ELF1 it was 1.34 fold enrichment (6-mer frequency, TF over GST control); with EHF it was 1.35 fold enrichment (6-mer frequency, TF over GST control). The binding signal with SPI1 is 1.43 fold enrichment (6-mer frequency, TF over GST control); in the assay with SPIB, 1.3 fold enrichment (6-mer frequency, TF over GST control); with ELK3 it was 1.43 fold enrichment (6-mer frequency, TF over GST control).

Consider TTCTTT, for which the binding signal is 1.18 fold enrichment (6-mer frequency, TF over GST control) with FLI1; 1.13 fold enrichment (6-mer frequency, TF over GST control) with ELK1; 1.21 fold enrichment (6-mer frequency, TF over GST control) in the assay with GABPA; 1.27 fold enrichment (6-mer frequency, TF over GST control) with ERG; 1.35 fold enrichment (6-mer frequency, TF over GST control) with ELF1; 1.11 fold enrichment (6-mer frequency, TF over GST control) with EHF. For the same sequence, the binding signal in the assay with SPI1 is 1.23 fold enrichment (6-mer frequency, TF over GST control); with SPIB it was 1.21 fold enrichment (6-mer frequency, TF over GST control); with ELK3, 1.17 fold enrichment (6-mer frequency, TF over GST control).

With ATAACA, the binding signal was 1.2 fold enrichment (6-mer frequency, TF over GST control) with FLI1; 1.29 fold enrichment (6-mer frequency, TF over GST control) with ELK1; 1.22 fold enrichment (6-mer frequency, TF over GST control) with GABPA; 1.25 fold enrichment (6-mer frequency, TF over GST control) in the assay with ERG; 1.28 fold enrichment (6-mer frequency, TF over GST control) with ELF1; 1.19 fold enrichment (6-mer frequency, TF over GST control) in the assay with EHF. Further, the binding signal with SPI1 is 1.16 fold enrichment (6-mer frequency, TF over GST control); with SPIB, 1.33 fold enrichment (6-mer frequency, TF over GST control); in the assay with ELK3 it was 1.24 fold enrichment (6-mer frequency, TF over GST control).

With TGAACT, the binding signal was 1.27 fold enrichment (6-mer frequency, TF over GST control) in the assay with FLI1; 1.19 fold enrichment (6-mer frequency, TF over GST control) with ELK1; 1.33 fold enrichment (6-mer frequency, TF over GST control) in the assay with GABPA; 1.32 fold enrichment (6-mer frequency, TF over GST control) in the assay with ERG; 1.2 fold enrichment (6-mer frequency, TF over GST control) in the assay with ELF1; 1.34 fold enrichment (6-mer frequency, TF over GST control) in the assay with EHF. The binding signal with SPI1 was 1.17 fold enrichment (6-mer frequency, TF over GST control); with SPIB, 1.25 fold enrichment (6-mer frequency, TF over GST control); in the assay with ELK3 it was 1.19 fold enrichment (6-mer frequency, TF over GST control).

Regarding CAACTT, the binding signal with FLI1 was 1.62 fold enrichment (6-mer frequency, TF over GST control); with ELK1, 1.62 fold enrichment (6-mer frequency, TF over GST control); with GABPA it was 1.53 fold enrichment (6-mer frequency, TF over GST control); with ERG, 1.68 fold enrichment (6-mer frequency, TF over GST control); with ELF1, 1.55 fold enrichment (6-mer frequency, TF over GST control); with EHF, 1.54 fold enrichment (6-mer frequency, TF over GST control). The binding signal with SPI1 was 1.69 fold enrichment (6-mer frequency, TF over GST control); with SPIB, 1.68 fold enrichment (6-mer frequency, TF over GST control); in the assay with ELK3 it was 1.59 fold enrichment (6-mer frequency, TF over GST control).

For the sequence ATTGTA, the binding signal with FLI1 is 1.22 fold enrichment (6-mer frequency, TF over GST control); with ELK1, 1.33 fold enrichment (6-mer frequency, TF over GST control); with GABPA, 1.17 fold enrichment (6-mer frequency, TF over GST control); with ERG, 1.19 fold enrichment (6-mer frequency, TF over GST control); with ELF1, 1.24 fold enrichment (6-mer frequency, TF over GST control); in the assay with EHF, 1.22 fold enrichment (6-mer frequency, TF over GST control). Moreover, the binding signal with SPI1 is 1.09 fold enrichment (6-mer frequency, TF over GST control); with SPIB, 1.24 fold enrichment (6-mer frequency, TF over GST control); with ELK3, 1.27 fold enrichment (6-mer frequency, TF over GST control).

ATGAAT: the binding signal was 1.16 fold enrichment (6-mer frequency, TF over GST control) in the assay with FLI1; 1.16 fold enrichment (6-mer frequency, TF over GST control) with ELK1; 1.2 fold enrichment (6-mer frequency, TF over GST control) with GABPA; 1.11 fold enrichment (6-mer frequency, TF over GST control) with ERG; 1.07 fold enrichment (6-mer frequency, TF over GST control) with ELF1; 1.14 fold enrichment (6-mer frequency, TF over GST control) in the assay with EHF. The binding signal with SPI1 was 1.15 fold enrichment (6-mer frequency, TF over GST control); with SPIB, 1.23 fold enrichment (6-mer frequency, TF over GST control); with ELK3, 1.12 fold enrichment (6-mer frequency, TF over GST control).
